# PLK1 PBD inh – inhibitors of human PLK1 polo-box domain binding; P53350; Plk1 PBD binding of FITC phosphopeptide, fluorescence polarization; Potency, µM, for inactives: max response, negative = inhibition, hits mostly inhibitors; hit rate 2.8% among 360,000; AID 720504; note: potency is the fitted concentration of half-maximal effect; series mostly up to about 57 µM; nearly all actives have a fitted effect of over 65% in size
# USP2a inh – USP2a (human) protease inhibition; O75604; USP2 core, Ub-CHOP2 coupled fluorogenic reporter, 485/531; Potency, µM (titrated, usually from 38.3 µM), for inactives: at the highest dose activity change, negative = inhibition, hits mostly inhibitors; hit rate 0.01% among 330,000; AID 463254;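 note: potency is the fitted concentration of half-maximal effect; plate controls were DMSO wells for no effect and full inhibition by NEM control for full effect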
#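 Deubiquitinase activity read as fluorescence (485/531 nm) after Ub-CHOP2 cleavage activates the enterokinase reporter on its substrate; USP2 core 10nM, Ub-CHOP2 and substrate 25nM each, 30min compound preincubation then 60min RT; data normalized to NEM, curves fitted.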
# VDR inh – vitamin D3 receptor (human) inhibition; Potency, µM, for inactives: max response, negative = inhibition, usual class: inhibitors; AID 504847; P11473; hit rate 0.93% among 400,000; VDR-SRC2-3 peptide fluorescence polarization, 2 h; note: potency is the fitted concentration of half-maximal effect
#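 Compounds are added to VDR with labelled SRC2-3 coactivator peptide and held 2 h at room temperature. Inhibition of the VDR–peptide interaction is then read as a change in fluorescence polarization.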
# USP1 inh – USP1/UAF1 (human) deubiquitinase inhibition; recombinant USP1/UAF1, Ub-Rhodamine cleavage fluorescence; Potency, µM (titrated, usually from 57.1 µM), for inactives: at the top dose activity change, negative = inhibition, most hits filed as inhibitors; hit rate 0.23% among 390,000; AID 743255; O94782; note: potency is the fitted concentration of half-maximal effect; nearly all actives have a fitted effect of over 60% in size
#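 USP1/UAF1 complex (1 nM) preincubated 15 min at room temperature with compound, then Ub-Rho substrate (150 nM final) added. Kinetic fluorescence at 480/540 nm over 6 reads at 60 s intervals; 50 mM HEPES pH 7.8, 0.5 mM EDTA, 0.1 mg/ml BSA, 1 mM TCEP, 0.01% Tween-20.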
# Coupling enz – coupling enzyme interference in Giardia aldolase counter-screen. hit rate 0.67% among 290,000. coupling enzyme system counterscreen, AmpLite Red fluorescence. activity change, negative = inhibition, % at 58.2 µM, hits read low; in the data active = activity change below about -30%
#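 Fluorescence at 525 nm excitation and 598 nm emission measured inhibition of the coupled detection system without aldolase. Compounds (at 57.5 uM final) were preincubated 10 min at room temperature with coupling enzyme reagent before a 20 min substrate/AmpLite Red step.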
# GALK inhibitor – inhibitors of human galactokinase. Purified GALK, Kinase-Glo residual ATP luminescence. Potency, µM (doses to about 57.5 µM), for inactives: top-dose activity change, negative = inhibition, actives largely listed as inhibitors. hit rate 0.007% among 270,000. AID 1868; note: potency is the fitted concentration of half-maximal effect
#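 Quantitative HTS: GALK 5 nM, ATP 35 uM, galactose 100 uM, 1 h room temperature, then luciferase-based ATP detection.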
# * = called active by the depositor; ? = inconclusive; . = no result given. Shown are actives, neighbours in structure and some others; about 3.2% of the full set was active somewhere. Unless noted, calls come from the whole dose curve; as a rule, active = well fitted curve in the direction sought with a large enough effect; inconclusive = small, poorly fitted or top-dose-only effect, or another doubt; inactive = no such curve, though single readings can be large; an effect the other way counts as inactive or inconclusive. Unless noted, % is set by controls: 0 for no effect and ±100 for the full control effect.
SMILES,PLK1 PBD inh,USP2a inh,VDR inh,USP1 inh,Coupling enz,GALK inhibitor
CCOn1c(=O)c(-c2ccc(F)cc2)[n+]([O-])c2ccccc21,4%,1%,0%,-19%,0,.
COc1ccccc1C(=O)NNC(=O)C(=O)N1CCCCC1,-4%,0%,0%,-11%,.,4%
N#CC(C#N)=C1C=CC=CN1/C(=C\c1ccco1)C(=O)c1ccc(-c2ccccc2)cc1,-11%,0%,?,-15%,1,-5%
CCCCNC1=CC(=O)C(=O)c2ccccc21,-17%,-1%,?,25µM*,0,-1%
Cc1ccccc1-n1c(=O)cc(NCC2CCCO2)[nH]c1=O (centres undefined),-1%,1%,3%,-28%,0,0%
Cc1cc(C(=O)NCc2ccccc2Cl)n(-c2ccccc2)n1,27µM*,1%,-19%,-19%,0,-2%
CCCCCC(=O)NNC1CC(=O)N(c2ccccc2)C1=O (centres undefined),-9%,1%,-11%,-13%,-1,-1%
CCOc1ccc(C(=O)C(CCC(CN(C)C)C(=O)c2ccc(OCC)cc2)CN(C)C)cc1 (centres undefined),27µM*,3%,?,-14%,0,0%
O=C(Nc1nccs1)C1CCCN(S(=O)(=O)c2cccnc2)C1 (centres undefined),21µM*,0%,-26%,-4%,0,2%
CCCCS(=O)(=O)c1oc(-c2cccs2)nc1S(=O)(=O)c1ccc(F)cc1,.,.,10µM*,-22%,.,.
CCOC(=O)c1c(-c2cccc([N+](=O)[O-])c2)csc1NC(=O)CCCOc1ccccc1OC,30µM*,-5%,5%,-24%,4,0%
COc1cccc(CN(C)C(=O)c2[nH]c(C)c(C(C)=O)c2C)c1OC,27µM*,1%,?,-18%,0,6%
Cc1ccc(C(=O)NCC(=O)NCC(=O)OCC(=O)c2ccc([N+](=O)[O-])cc2)cc1,-7%,2%,79µM*,-8%,2,-1%
COc1cc(C(C2C(=O)CC(C)(C)CC2=O)C2C(=O)CC(C)(C)CC2=O)ccc1O,?,0%,?,-7%,2,2%
O=C(CCCC(=O)NCc1ccccc1)NCc1ccccc1,-2%,0%,-7%,-15%,3,0%
CCOc1ccc(Cl)cc1/C=N/NC(=O)CNC(=O)c1ccccc1,-6%,-1%,-11%,-6%,-38*,0%
COc1cc(C=C(C#N)C(=O)c2ccccc2)cc(OC)c1OC,3.8µM*,.,.,.,.,.
COc1ccc(S(=O)(=O)/N=C2/C=CC(=O)C(C)=C2C)cc1,24µM*,2%,?,-9%,-11,2%
COc1cc(C=C2CN(C)C(=O)C2=O)ccc1O,-4%,.,.,-25%,.,.
CCCC(=O)Nc1ccc2nc(SCC(=O)Nc3nccs3)sc2c1,-4%,2%,3%,-8%,0,1%
CCOC(=O)COc1c(OC)cc(Cl)cc1C1NC(=O)NC(C)=C1C(C)=O (centres undefined),-3%,2%,2%,-14%,5,-1%
O=C1C(NS(=O)(=O)c2ccc(Cl)cc2)=C(N2CCCCC2)C(=O)c2ccccc21,-18%,4%,-13%,?,-34*,1%
Nc1ccc(N(CCO)CCO)cc1,?,-1%,?,8.9µM*,-38*,-2%
S=c1[nH]nc(CSc2nc3ccccc3s2)n1C1CCCCC1,-22%,-8%,-19%,-14%,1,2%
Cc1ccc(S(=O)(=O)/N=C2/NC(=O)/C(=C\c3ccccc3)S2)cc1,24µM*,0%,79µM*,?,.,.
O=C1NN(c2ccc(Cl)c(Cl)c2)C(=O)/C1=C/c1cccc(OC(=O)c2cccs2)c1,.,1%,.,.,8,-8%
CCNc1nc(NCC)n2c(SCC(=O)Nc3ccccc3F)nnc2n1,12µM*,2%,-7%,-11%,.,.
